Reference: ChEMBL document CHEMBL3988442, “University of Dundee, Small-Polar-MMV Screening Library” (2021)
The campaign covered roughly 53,000 compounds. About 900 (1.7%) showed an effect of 50% or more. For the sample, strong results were picked, then their nearest neighbours and some compounds at random.

System: Mycobacterium tuberculosis
Test: Cornell - Phenotypic assay to identify agents that inhibit growth of Mycobacterium tuberculosis
Assay type: functional
Design: scale not given: direction of the effect not stated beside the values
Conditions: 10 mM as filed; unlikely as a test dose

Going from `O=C(Nc1nc2c(s1)CCC2)NC1CCCC1` to `Cc1cc(-c2cnc(NC3CCCCC3)nc2-c2ccco2)on1`, the “Percent Effect” value rises from 34.54% to 97.15%.

First: Cl.O=C(NCCO)c1sc2ncccc2c1C1CNCCO1 (stereo not drawn)
Second: CC(=O)Nc1nc(C(=O)NCc2ccc(N3CCCCC3)cc2)cs1
The “Percent Effect” value of the first is higher: 5.786% for the first, -6.079% for the second.

First: CN(CCN1CCOC1=O)CC(=O)Nc1cc(F)cc(F)c1
Second: Cc1nonc1NC(=O)CCn1cc(Br)ccc1=O
The “Percent Effect” value of the first is lower: -4.563% for the first, 6.093% for the second.

Compared with `CCN1CC(COC(=O)c2ccccc2Cl)CC1=O` (stereo not drawn), `CN(C)S(=O)(=O)NC1CC(=O)N(c2ccccc2Cl)C1` (stereo not drawn) is higher in “Percent Effect” value: 9.93% for the first, 14.57% for the second.

Compared with `CCc1c(C)sc(NC(=O)CN2CCN(CC)CC2)c1C(=O)OC`, `CCc1c(C)sc(NC(=O)CN2CCOCC2)c1C(=O)OC` is lower in “Percent Effect” value: 85.25% for the first, 13.88% for the second.

First: CCOC(=O)c1c(NC(=O)C2CCN(C(C)=O)CC2)sc(C)c1CC
Second: CCN1N=C(C(=O)N2CCCC(c3nc(C)c(C)s3)C2)CCC1=O (stereo not drawn)
The “Percent Effect” value of the first is higher: 0.6351% for the first, -28.99% for the second.

First: NC(=O)N1CCc2ncc(CNC(=O)CC3CC3)n2CC1
Second: CC(C(N)=O)N1CCN(c2ncc(Cl)cn2)CC1 (stereo not drawn)
The “Percent Effect” value of the first is lower: -19.97% for the first, -8.902% for the second.

Compared with `O=C(C1CC1)N1CCC2(CCCN2Cc2ccc(F)cc2)CC1.O=C(O)C(F)(F)F`, `O=C(O)C(F)(F)F.O=C1CC(c2ccncc2)C2(CCN(C(=O)c3ccc[nH]3)CC2)N1` (stereo not drawn) is lower in “Percent Effect” value: 3.548% for the first, -25.12% for the second.

First: CC(=O)N1CCCC(c2nc(N(C)C)ncc2-c2ccccc2)C1 (stereo not drawn)
Second: COCC(=O)N1CCCC(c2nc(N(C)C)ncc2-c2ccccc2)C1 (stereo not drawn)
The “Percent Effect” value of the first is lower: 12.04% for the first, 21.17% for the second.

Going from `CCC(=O)N1CCCC(c2nc(N(C)C)ncc2-c2ccc(F)cc2)C1` (stereo not drawn) to `CC(C)N1CCCC1c1nc(N(C)C)ncc1I` (stereo not drawn), the “Percent Effect” value falls from 78.09% to 5.368%.

Compared with `CCN1Cc2cc(OC)ccc2N(CC(C)(C)O)CCC1=O`, `CCn1cc2c(n1)C(COC)CN(C(=O)c1ccccn1)C2` (stereo not drawn) is higher in “Percent Effect” value: -17.4% for the first, 22.8% for the second.

Going from `CN(C)c1ncccc1CNC(=O)CCNc1ncccn1` to `Cc1nn(C)c(C)c1C(=O)NCc1cc(N(C)C)nc2ccccc12`, the “Percent Effect” value falls from 29.98% to -29.39%.

Compared with `Cc1noc(-c2cnc(NC(C)C)nc2-c2ccco2)c1C`, `Cc1noc(-c2cnc(NC3CC3)nc2-c2ccco2)c1C` is lower in “Percent Effect” value: 32.42% for the first, 21.85% for the second.

Compared with `Cc1cc(-c2cnc(NC3CCCC3)nc2-c2ccoc2C)on1`, `Cc1cc(-c2cnc(NC3CC3)nc2-c2ccoc2C)on1` is lower in “Percent Effect” value: 18.15% for the first, 6.588% for the second.

First: Cc1cc(-c2cnc(NC3CC3)nc2-c2ccoc2)on1
Second: Cc1cc(-c2cnc(NC3CCCC3)nc2-c2ccoc2)on1
The “Percent Effect” value of the first is lower: -15.23% for the first, 81.21% for the second.

Going from `Cc1cc(-c2cnc(NC3CCCC3)nc2-c2ccco2)on1` to `Cc1cc(-c2cnc(NC3CC3)nc2-c2ccco2)on1`, the “Percent Effect” value falls from 78.21% to 47.86%.

First: Cc1cnc(-c2nc(NC3CCCC3)ncc2-c2onc(C)c2C)cn1
Second: Cc1cnc(-c2nc(NC3CC3)ncc2-c2cc(C)no2)cn1
The “Percent Effect” value of the first is higher: 7.273% for the first, -18.55% for the second.

Going from `COCCNc1ncc(-c2cc(C)no2)c(-c2ccco2)n1` to `Cc1noc(-c2cnc(NCC3CCCO3)nc2-c2ccco2)c1C` (stereo not drawn), the “Percent Effect” value rises from -34.06% to 34.64%.

Going from `Cc1cc(-c2cnc(NC3CCCC3)nc2-c2ccc(C)o2)on1` to `Cc1occc1-c1nc(NC2CCCC2)ncc1-c1ccccn1`, the “Percent Effect” value falls from 92.52% to 85.8%.

First: CCc1noc(CN2CCN(CC(O)c3ccccc3)CC2)n1 (stereo not drawn)
Second: CCc1ccc(NC(=O)C(C)N2CCN(Cc3ncc[nH]3)CC2)cc1 (stereo not drawn)
The “Percent Effect” value of the first is lower: -1.918% for the first, -0.1574% for the second.

Going from `CC(C)=CCN1C[C@@H]2CN(C(=O)c3cnccc3C)C[C@]2(C(=O)O)C1` to `CCOC(=O)CN1CC(c2nc(-c3ccsc3)no2)C1.O=C(O)C(=O)O`, the “Percent Effect” value rises from 13.3% to 51.67%.

Going from `CC(C)[C@H](N)C(=O)N1CCSc2ccccc2C1.Cl` to `CC(C)(C)C(=O)N1C[C@@H](F)[C@@H](OCc2nc3ccccc3o2)C1`, the “Percent Effect” value rises from 15.34% to 16.14%.

Compared with `CS(=O)(=O)N1CC(c2ccnc(Nc3ccccn3)n2)C1`, `O=C(Nc1ccccn1)C1CCN(C(=O)COc2ccccc2F)C1` (stereo not drawn) is lower in “Percent Effect” value: 3.174% for the first, -42.88% for the second.

First: O=C(N1CCCC(n2cncn2)C1)C1(c2cccc(F)c2)CCCC1 (stereo not drawn)
Second: Cc1c(CN2CCC(C(=O)O)(n3cccn3)CC2)oc2ccccc12
The “Percent Effect” value of the first is lower: -7.361% for the first, -1.551% for the second.

Compared with `Cc1cc(CN(C)C(=O)CN2CCCCCC2=O)no1`, `COCC(=O)N1C[C@@H]2OCCN(Cc3c(C)noc3C)[C@@H]2C1` is lower in “Percent Effect” value: 6.807% for the first, -0.2298% for the second.

Compared with `Fc1cc(Oc2ccc(C(F)(F)F)cn2)cc(F)c1CN1CCCC1`, `COc1cc(Oc2ccc(C(F)(F)F)cn2)ccc1CN1CCCC1` is higher in “Percent Effect” value: 17.52% for the first, 21.65% for the second.

Going from `COc1ccc(Oc2ccc(C(F)(F)F)cn2)cc1CN1CCCC1` to `COc1cc(Oc2ccc(C#N)cn2)ccc1CN1CCCC1`, the “Percent Effect” value falls from 50.99% to 27.7%.

Going from `COc1cc(Oc2cnc3ccccc3n2)ccc1CN1CCCC1` to `COc1cc(Oc2ccc(C(N)=O)cn2)ccc1CN1CCCC1`, the “Percent Effect” value falls from 89.59% to 6.938%.

First: COc1ccc(CC(=O)NCCCc2nnc3nc(C)cc(C)n23)cc1
Second: COc1ccc(F)c(-c2ncccc2NC(=O)C(C)C)c1
The “Percent Effect” value of the first is lower: -52.99% for the first, -36.39% for the second.

Going from `Cc1c(Br)c(C(F)F)nn1C(C)C(=O)O` (stereo not drawn) to `COCCN(C)C(C(=O)O)c1ccc(Cl)c(F)c1` (stereo not drawn), the “Percent Effect” value falls from 18.88% to -23.65%.

Compared with `Cc1noc(C)c1CN1CCO[C@H]2CNC[C@H]21.Cl.Cl`, `Cc1ccc(N2C[C@@H]3OCCN(Cc4c(C)noc4C)[C@@H]3C2)nn1` is lower in “Percent Effect” value: 71.41% for the first, 2.66% for the second.

First: CCN(C)c1ncnc2c1CCN(S(=O)(=O)c1ccccc1)CC2.O=C(O)C(F)(F)F
Second: COCCN1CCN(S(=O)(=O)c2ccccc2)Cc2cccnc21.O=C(O)C(F)(F)F
The “Percent Effect” value of the first is lower: 2.965% for the first, 12.13% for the second.

Going from `CCCNc1nc(CS(=O)(=O)c2ccccc2)cs1` to `CNc1nc(CS(=O)(=O)c2ccccc2)cs1`, the “Percent Effect” value rises from -0.8742% to 106.2%.

Compared with `C=C(C)CNc1nc(CS(=O)(=O)c2ccccc2)cs1`, `CC(=O)Nc1nccn1Cc1ccccc1Cl` is higher in “Percent Effect” value: 8.279% for the first, 15.67% for the second.

Compared with `CC(C)c1nc(O)c2nnn(C[C@@H]3CCCN(Cc4ccsc4)C3)c2n1`, `CCS(=O)(=O)N1CC(c2nc(-c3ccsc3)no2)C1` is lower in “Percent Effect” value: 7.526% for the first, -31.96% for the second.

Going from `COCc1nc2cc(NCc3ccc(CO)o3)ccc2o1` to `COCc1nc2cc(NCc3ccc(C)o3)ccc2o1`, the “Percent Effect” value rises from 97.16% to 107.3%.

First: CCC(C)CNc1ccc2oc(COC)nc2c1 (stereo not drawn)
Second: COCc1nc2c(o1)CN(C(=O)NCc1ccccc1)C2
The “Percent Effect” value of the first is higher: 35.01% for the first, -49.74% for the second.

Going from `Cc1ccc(CNC(C)(C)c2noc(C(C)(C)C)n2)o1` to `CCOc1ccc(NC(=O)c2oc(CC)cc2C)cc1CO`, the “Percent Effect” value rises from -0.4607% to 34.25%.

First: Cc1nc(-c2ccccc2)nc2c1CCN(Cc1nccn1C)CC2
Second: O=C(COc1coc(CN2CCCCC2)cc1=O)c1ccccc1
The “Percent Effect” value of the first is higher: 6.349% for the first, -5.787% for the second.

Compared with `CN(C)c1ncc(C2Nc3cc(Cl)ccc3C3=NCCCN32)cn1.Cl` (stereo not drawn), `COCC(=O)N1CCN(C)CC(Cc2cc(N(C)C)ncn2)C1` (stereo not drawn) is higher in “Percent Effect” value: 8.449% for the first, 14.46% for the second.

Compared with `CCOc1ccc(NC(=O)c2[nH]c(C)cc2C)cc1CO`, `CCOc1ccc(NC(=O)c2cc(C)c(C)o2)cc1CO` is lower in “Percent Effect” value: 102.6% for the first, 22.28% for the second.

Compared with `CN1CCC(c2[nH]ncc2S(C)(=O)=O)CC1`, `Cn1cnnc1S(=O)(=O)C1CCN(S(=O)(=O)c2ccc(Cl)s2)CC1` is lower in “Percent Effect” value: 6.792% for the first, 6.004% for the second.

First: CCc1cccc2c(CC(=O)N(C)CCN(C)C)c(C)[nH]c12.O=C(O)CC(O)(CC(=O)O)C(=O)O
Second: Cc1[nH]c2c(C)cccc2c1CC(=O)N(C)CCN(C)C.O=C(O)CC(O)(CC(=O)O)C(=O)O
The “Percent Effect” value of the first is higher: 51.84% for the first, 27.37% for the second.

Compared with `Cc1ccc2c(CC(=O)N(C)CCN(C)C)c(C)[nH]c2c1C.O=C(O)CC(O)(CC(=O)O)C(=O)O`, `Cc1cc(O)cc(=O)n1CCCC(=O)Nc1n[nH]c2cc(Br)ccc12` is higher in “Percent Effect” value: 8.878% for the first, 104.6% for the second.

Compared with `N#Cc1cc(NS(=O)(=O)c2cc(C(=O)O)cc(Cl)c2Cl)ccc1F`, `Cc1cc(O)cc(=O)n1CCCC(=O)Nc1n[nH]c2cccc(F)c12` is higher in “Percent Effect” value: 13.91% for the first, 103.9% for the second.

Going from `CN(C)S(=O)(=O)N1CC(c2nc(-c3ccsc3)no2)C1` to `O=C(CCS(=O)(=O)C1CCCC1)N1CCCC1c1ccsc1` (stereo not drawn), the “Percent Effect” value falls from 18.06% to -6.93%.

First: O=C1NCCN1C(CNS(=O)(=O)C1CC1)Cc1cccc(F)c1 (stereo not drawn)
Second: CS(=O)(=O)CCCC(=O)Nc1cc(-c2cccc(F)c2F)n[nH]1
The “Percent Effect” value of the first is higher: 21.82% for the first, -2.681% for the second.

First: Cn1ccc(C(=O)Nc2nccn2Cc2ccccc2Cl)cc1=O
Second: CCOCC(=O)Nc1nccn1Cc1ccccc1Cl
The “Percent Effect” value of the first is higher: 51.57% for the first, 48.83% for the second.

First: CC(C)Cc1cc(NC(=O)c2n[nH]c3ccccc23)n(C)n1
Second: Cc1cc(O)cc(=O)n1CCCC(=O)Nc1n[nH]c2ccccc12
The “Percent Effect” value of the first is lower: 15.6% for the first, 81.79% for the second.

Going from `Cn1cc(NC(=O)C2CC(=O)N(c3n[nH]c4cccc(F)c34)C2)cn1` (stereo not drawn) to `Cc1cc(NC(=O)Cn2ccc(=O)c3ccccc32)[nH]n1`, the “Percent Effect” value rises from -30.85% to -8.025%.

Compared with `Cc1noc(C)c1NC(=O)CCn1cc(Br)ccc1=O`, `O=C(CSC1CCc2ccccc2NC1=O)NCCc1ccc(O)cc1` (stereo not drawn) is lower in “Percent Effect” value: 22.38% for the first, -13.35% for the second.

In the case of `CC(C)N(C(=O)CCc1ccco1)C1CCOCC1`, the “Percent Effect” value is reported as 2.754%.
